In PubChem BioAssay (Tox21):
Records with an inconclusive call do not appear. Active and inactive are the calls of the source. Unless noted, the call rests on the fitted dose curve; in most records, active means well fitted curve in the direction sought with a large enough effect in the repeat runs; inconclusive means weak or mixed curves; inactive means no such curve, though single readings can be large; an effect the other way counts as inactive or inconclusive.

Assays:
[1] = qHTS assay to identify small molecule agonists of the vitamin D receptor (VDR) signaling pathway - cell viability counter screen (AID 743224); further: series mostly up to about 63 µM; on the % scale 0 is the no-effect control and ±100 the full control effect; nearly all actives have a fitted effect of over 50% in size
In short: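 In parallel with the bla FRET readout, cytotoxicity toward VDR-bla cells after 16 h compound exposure was assessed by CellTiter-Glo, with luminescence recorded after a 30 min room-temperature incubation.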

[2] = qHTS assay to identify small molecule antagonists of the vitamin D receptor (VDR) signaling pathway - cell viability counter screen (AID 743225); further: on the % scale 0 is the no-effect control and ±100 the full control effect; nearly all actives have a fitted effect of over 50% in size
In short: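 Same-well multiplex: following 16 h treatment of HEK 293T cells carrying a UAS-driven beta-lactamase reporter with compound and agonist (3 nM final), and a 2 h FRET substrate step, CellTiter-Glo was added and luminescence read after 30 min.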

[3] = qHTS assay to identify small molecule agonists of the NFkB signaling pathway (AID 1159509; active means well fitted curve in the direction sought with a large enough effect in the signal ratio in the repeat runs, not every such curve was filed as active; the % refers to the signal ratio; further: series mostly up to about 61 µM; on the % scale 0 is the no-effect control and ±100 the full control effect)
In short: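 Beta-lactamase reporter assay run in quantitative high-throughput format on an NF-kB-responsive ME-180 line, with 5 hr compound treatment and a FRET-based blue/green fluorescence readout.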

[4] = qHTS assay to identify small molecule agonists of the NFkB signaling pathway - cell viability counter screen (AID 1159515; calls by dose curve; further: series mostly up to about 61 µM; on the % scale 0 is the no-effect control and ±100 the full control effect; nearly all actives have a fitted effect of over 55% in size)
In short: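 Plate 2,000 NFkB-bla ME-180 cells/well; incubate overnight. Add compounds, 5 hr at 37 C. Add FRET substrate, 1.5 hr RT. Add CellTiter-Glo, 30 min RT; read luminescence.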

[5] = qHTS assay to identify small molecule agonists of the endoplasmic reticulum stress response signaling pathway (AID 1159516; active means well fitted activation curve with a large enough effect in the signal ratio in the repeat runs, not every such curve was filed as active; the % refers to the signal ratio; further: on the % scale 0 is the no-effect control and ±100 the full control effect)
In short: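 Beta-lactamase expression from the ER stress response element in HeLa reporter cells is quantified with the LiveBLAzer B/G FRET substrate, read at 405 nm excitation after 2 hr at room temperature, following 5 hr compound treatment at 37 C.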

[6] = qHTS assay to identify small molecule agonists of the endoplasmic reticulum stress response signaling pathway - cell viability counter screen (AID 1159517; calls by dose curve; further: series mostly up to about 61 µM; on the % scale 0 is the no-effect control and ±100 the full control effect; nearly all actives have a fitted effect of over 50% in size)
In short: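 After overnight attachment, ESRE-bla HeLa cells were treated with Tox21 library compounds for 5 hr. CellTiter-Glo luminescence, read 30 min post-addition at room temperature, reported viability.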

[7] = qHTS assay to identify small molecule antagonists of the retinoid-related orphan receptor gamma (ROR-gamma) signaling pathway - cell viability counter screen (AID 1159520); further: on the % scale 0 is the no-effect control and ±100 the full control effect; nearly all actives have a fitted effect of over 50% in size
In short: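 Cytotoxicity was read from cellular ATP (CellTiter-Glo luminescence) after 16 hr at 37 C with 1 uM doxycycline induction. The inducer was added 2 hr after compound transfer to Tet-on ROR gamma CHO cells.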

[8] = molecular target: Nuclear receptor ROR-gamma (Homo sapiens) (UniProt P51449); experiment: qHTS assay to identify small molecule antagonists of the retinoid-related orphan receptor gamma (ROR-gamma) signaling pathway (AID 1159521)
In short: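 Inducible-expression reporter assay: doxycycline (1 uM final) switched on RORγ in CHO cells bearing a ROR response element-luciferase construct, with test compounds present from 2 h beforehand. Decreased luminescence after 16 h defined antagonist activity.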

[9] = qHTS assay to identify small molecule agonists of the AP-1 signaling pathway - cell viability counter screen (AID 1159525; calls by dose curve; further: nearly all actives have a fitted effect of over 55% in size)
In short: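 Intracellular ATP by Cell Titer Glo luminescence (30 min, RT) in the same ME-180 AP-1-bla wells after the 5 h compound exposure at 37 °C. Normalised to tetra n-octyl ammonium bromide and DMSO controls.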

[10] = qHTS assay to identify small molecule agonists of the AP-1 signaling pathway (AID 1159526; calls by dose curve; further: on the % scale 0 is the no-effect control and ±100 the full control effect)
[11] = molecular target: Retinoic acid receptor RXR-alpha (Homo sapiens) (UniProt P19793); experiment: qHTS assay to identify small molecule agonists of the RXR signaling pathway (AID 1159527; calls by dose curve; further: on the % scale 0 is the no-effect control and ±100 the full control effect; nearly all actives have a fitted effect of over 35% in size)
Chain of Retinoic acid receptor RXR-alpha (Homo sapiens) (P19793 whole entry, looked up): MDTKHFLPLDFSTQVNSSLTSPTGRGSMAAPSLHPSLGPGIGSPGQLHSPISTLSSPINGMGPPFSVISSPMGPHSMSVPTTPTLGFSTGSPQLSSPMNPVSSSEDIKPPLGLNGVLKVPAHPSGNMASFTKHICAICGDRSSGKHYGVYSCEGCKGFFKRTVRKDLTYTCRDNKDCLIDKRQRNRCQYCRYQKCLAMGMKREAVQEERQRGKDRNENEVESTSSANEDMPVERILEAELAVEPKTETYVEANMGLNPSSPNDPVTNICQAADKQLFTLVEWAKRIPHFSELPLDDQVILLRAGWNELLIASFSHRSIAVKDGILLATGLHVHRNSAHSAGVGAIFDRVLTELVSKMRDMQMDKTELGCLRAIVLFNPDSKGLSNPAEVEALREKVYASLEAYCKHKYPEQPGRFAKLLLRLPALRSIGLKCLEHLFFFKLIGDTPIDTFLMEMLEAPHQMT
In short: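 Compounds in DMSO were added to RXR-alpha-UAS-bla HEK 293T cells kept in 2% charcoal-stripped serum, and incubated 16 hr at 37 C with 5% CO2. Reporter signal came from a 2 hr B/G FRET substrate step.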

[12] = qHTS assay to identify small molecule agonists of the RXR signaling pathway - cell viability counter screen (AID 1159529)
In short: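 Counter screen: CellTiter-Glo luminescence. Cells: RXR-alpha-UAS-bla HEK 293T. Medium: 2% charcoal-stripped FBS. Treatment: 16 h, 37 C. Reagent incubation: 30 min, RT.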

[13] = qHTS assay to identify small molecule antagonists of the retinoid acid receptor (RAR) signaling pathway - cell viability counter screen (AID 1159551); further: on the % scale 0 is the no-effect control and ±100 the full control effect; nearly all actives have a fitted effect of over 35% in size
In short: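 Viability of C3RL4 cells is quantified from ATP by luminescence after 6 h treatment at 37 C with compounds and 1 uM retinol.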

[14] = qHTS assay to identify small molecule antagonists of the estrogen related receptor (ERR) signaling pathway - cell viability counter screen (AID 1224818);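 further: series mostly up to about 46 µM; viability measured after 17.5 h of compound exposure; on the % scale 0 is the no-effect control and ±100 the full control effect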
In short: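 Cytotoxicity check run alongside the ERR antagonist screen: cells exposed to test compounds 17.5 h at 37 C, viability taken as CellTiter-Fluor fluorescence intensity.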

[15] = qHTS assay to identify small molecule antagonists of the retinoic acid receptor (RAR) signaling pathway (AID 1159552)
In short: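 Antagonism of retinol-induced RARE reporter activity was measured in C3RL4 cells. Exposure to compounds and 1 uM final retinol lasted 6 hr at 37 C, with luminescence as endpoint.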

[16] = qHTS assay to identify small molecule agonists of the retinoic acid receptor (RAR) signaling pathway (AID 1159553); further: on the % scale 0 is the no-effect control and ±100 the full control effect
In short: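 Compounds dissolved in DMSO were pinned onto C3RL4 cells seeded the previous day, and plates were held 6 hr at 37 C. RARE-driven luciferase output was then read by luminescence.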

[17] = qHTS assay to identify small molecule antagonists of the estrogen related receptor signaling pathway with the pleiotropic PPARgamma coactivator (PGC) cell viability counter screen (AID 1224822)
In short: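 Viable cell signal (CellTiter-Fluor, 30 min, 37 C/5% CO2) was measured in PGC/ERR cells after a 17.5 h compound incubation.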

CCN(CC)CCOCCOC(=O)C1(c2ccccc2)CCCC1
inactive: Potency [1] | Potency [2] | outcome [3] | outcome [4] | outcome [5] | outcome [6] | outcome [7] | Potency [8] | Potency [9] | outcome [10] | Potency [11] | Potency [12] | outcome [13] | outcome [14]

CCOC(C)(C)C
inactive: Potency [1] | Potency [2] | outcome [3] | outcome [4] | outcome [5] | outcome [6] | outcome [7] | Potency [8] | Potency [9] | outcome [10] | Potency [11] | Potency [12] | outcome [13] | Potency [15]

c1ccc([C@H]2CN3CCSC3=N2)cc1
inactive: Potency [1] | Potency [2] | outcome [3] | outcome [4] | outcome [5] | outcome [6] | outcome [7] | Potency [8] | Potency [9] | outcome [10] | Potency [11] | Potency [12] | outcome [13] | Potency [16] | outcome [14] | outcome [17]

c1cnc(N2CCN(Cc3ccc4c(c3)OCO4)CC2)nc1
inactive: Potency [1] | outcome [3] | outcome [4] | outcome [5] | outcome [6] | outcome [7] | Potency [8] | Potency [9] | outcome [10] | Potency [11] | Potency [12] | outcome [13] | outcome [14] | outcome [17]

N=C(N)c1ccc2cc(OC(=O)c3ccc(N=C(N)N)cc3)ccc2c1
inactive: Potency [1] | Potency [2] | outcome [3] | outcome [4] | outcome [5] | outcome [6] | outcome [7] | Potency [8] | Potency [9] | outcome [10] | Potency [11] | Potency [12] | outcome [13] | Potency [16]

COc1ccccc1OCC(O)CN1CCN(CC(=O)Nc2c(C)cccc2C)CC1 (centres undefined)
inactive: Potency [1] | Potency [2] | outcome [3] | outcome [4] | outcome [5] | outcome [6] | outcome [7] | Potency [8] | Potency [9] | outcome [10] | Potency [11] | Potency [12] | outcome [13] | Potency [16] | outcome [14] | outcome [17]

OC1CCCCC1c1ccccc1 (centres undefined)
inactive: Potency [1] | Potency [2] | outcome [3] | outcome [4] | outcome [5] | outcome [6] | outcome [7] | Potency [8] | Potency [9] | outcome [10] | Potency [11] | Potency [12] | outcome [13] | Potency [15]

FC(F)OC(Cl)C(F)(F)F (centres undefined)
inactive: Potency [1] | Potency [2] | outcome [3] | outcome [4] | outcome [5] | outcome [6] | outcome [7] | Potency [8] | Potency [9] | outcome [10] | Potency [11] | Potency [12] | outcome [13] | Potency [15]

Cc1cnc(NS(=O)(=O)c2ccc(N)cc2)nc1
inactive: Potency [1] | outcome [3] | outcome [4] | outcome [5] | outcome [6] | outcome [7] | Potency [8] | Potency [9] | outcome [10] | Potency [11] | Potency [12] | outcome [13] | Potency [16]

CN(C(=O)c1c(O)c2ccccc2n(C)c1=O)c1ccccc1
inactive: Potency [1] | Potency [2] | outcome [3] | outcome [4] | outcome [5] | outcome [6] | outcome [7] | Potency [8] | Potency [9] | outcome [10] | Potency [11] | Potency [12] | outcome [13] | Potency [16]

CCCCCCOC(=O)CCCCC(=O)OCCCCCC
inactive: Potency [1] | Potency [2] | outcome [3] | outcome [4] | outcome [5] | outcome [6] | outcome [7] | Potency [8] | Potency [9] | outcome [10] | Potency [11] | Potency [12] | outcome [13] | Potency [15]

CCCCC/C=C\CCC=O
inactive: Potency [1] | Potency [2] | outcome [3] | outcome [4] | outcome [5] | outcome [6] | outcome [7] | Potency [8] | Potency [9] | outcome [10] | Potency [11] | Potency [12] | outcome [13]

CCCCCCCCCCCCCC=O
inactive: activity change, negative = cytotoxicity [1] -0.0946% [at 5.95 µM] | viability change, negative = cytotoxic [2] 5.28% [at 6.95 µM] | activation [3] -1.29% [at 6.95 µM] | activity, negative = cytotoxic [4] 2.89% [at 6.95 µM] | activation [5] -3.51% [at 6.95 µM] | activity change, negative = cytotoxicity [6] 0.611% [at 6.95 µM] | activity, negative = cytotoxicity [7] 2.5% [at 8.39 µM] | activity change, negative = inhibition [8] 5.08% [at 8.39 µM] | viability change, negative = cytotoxic [9] -4.58% [at 6.97 µM] | activation [10] -1.06% [at 6.97 µM] | activation [11] 0.369% [at 6.98 µM] | activity change, negative = cytotoxicity [12] 1.55% [at 6.97 µM] | activity change, negative = cytotoxicity [13] 4.56% [at 8.39 µM] | activation [16] 1.59% [at 8.36 µM]
